Reference: the supplement of paper PMC11417369
± gives the standard deviation of the averaged measurements. The full ranking holds about 25,000 sequences; the median of “ln(normalized median fluorescence intensity)” is about 10, and the highest 2% start at about 12. This excerpt belongs to a sample that is enriched for the highest values.

What follows are sequences tested on PfAP2-G AP2 domain (GST-tagged) (assay: gcPBM binding intensity (ln(normalized median fluorescence intensity)); higher = stronger DNA binding).
How it was run: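 Probes on an Agilent 4 × 180k array were primer-extended, double-stranded and 36 bp long, taken from intergenic genomic regions, with negative controls added. GST-tagged P. falciparum DNA-binding domains from E. coli, about 25 μg on average, were applied to the array for 1 h in 1× PBS containing 1% milk, 0.2 mg/ml BSA, 0.5% salmon testes DNA and 0.03% Triton X-100. Binding intensity, obtained after Alexa488 anti-GST antibody detection and a 488 nm scan, is the highest Masliner-normalised natural-log median intensity across replicate spots of either probe orientation.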

| Sequence | gcPBM binding intensity (ln) |
| --- | --- |
| ATATTAATTCTACATTGTACACATGAAAAAATATAA [XGTACX_site8759] | 11.4 ± 0.96 |
| TTTTTTTTAGTATGAACACACATATATATTATAAAA [CACACA_site2935] | 10.1 ± 0.25 |
| ATAAATACACACAAGTGTACATACTTCTATAAATAT [XGTACX_site1845] | 11.3 ± 0.96 |
| AAATTAATAAATATTTTTATAAATTATAATATTAAT [GTGCAC_negctrl_site533] | 9.37 ± 0.16 |
| TGGAATAATACGCGTACACACATATAAATATTAATA [CACACA_site6211] | 11.7 ± 0.91 |
| TATAATAAAATATTTTGTACGTATATTTTAATATTT [XGTACX_site2582] | 11.2 ± 0.72 |
| AGCATAAACAATTTTTGAAAAAATATACACTCATAG [CACACA_negctrl_site890] | 9.935 ± 0.007 |
| TTTTTTTTTTTTATTTGTACACATTTTCATATTTTT [XGTACX_site4406] | 11.3 ± 0.98 |
| ATTTTTTAAATGAGGCGTACACAAAAATATAATTAC [XGTACX_site7087] | 11.7 ± 1.1 |
| ATCTTTCGTACATGTACACACAGAAAAAAAAAAAAA [CACACA_site2502] | 11.5 ± 1 |
| TTTTAAATTTAGTGTAGTACACTTTTTTCAAATATA [XGTACX_site4659] | 11.7 ± 1.2 |
| TAAAATTTGTACATAGTGCAATTTTTTTTTTTTTTT | 10.7 ± 0.52 |
| TTATATTTATATTTATGTACATATTTTGTGTGAAAA [XGTACX_site2367] | 11.4 ± 0.97 |
| TGGAATAATACGCGTACACACATATATATATTAATA [CACACA_site131] | 11.8 ± 0.97 |
| CTATTTTTTGTATAAACATGCATATAGTAGATATGG [TGCATGCA_site670] | 10.1 ± 0.23 |
| CCAACATTTTTTAGAAGTACATTTTTATATTTATTA [XGTACX_site5179] | 11.3 ± 0.83 |
| TTGTTATATTACAGTAGTACATTTAAAATCTACTAC [XGTACX_site2620] | 11.4 ± 0.93 |
| ATGTGATAGAAGTACACACACATATGTATTTATAAT [CACACA_site5075] | 11.7 ± 1.1 |
| TAAAATAATACAAAATGTACAAAATTTACAAAATGT [XGTACX_site3541] | 10.5 ± 0.28 |
| GTGTTTTTATTATTTTGTACACATATATTTAATATT [XGTACX_site2109] | 11.5 ± 0.87 |
| ATACTATAATAATACACACTCATTAGATATATAAAG [CACACA_site7787] | 9.99 ± 0.12 |
| ATATATATATATATATGTACTTAATATTTCTTATTT [XGTACX_site6206] | 11 ± 0.76 |
| TTCCTTAATCAATATTGTACTTTTTATAAATTTAGT [XGTACX_site3678] | 11.4 ± 0.85 |
| TAAAATAAAAAAGTAGTACACACTTCACGATATTTT [CACACA_site3896] | 11.6 ± 0.91 |
| TTTTTTTTGCGTACAGTGCAAATTTATTTACTATTC | 11.7 ± 1.1 |

| Sequence | gcPBM binding intensity (ln) |
| --- | --- |
| AGAAATTAATCGAAGTGTACATATAAACATACATAT [XGTACX_site5518] | 11.3 ± 0.69 |
| TATGTGTGCAAAAACTGTACACATTAAAGGTATATA [XGTACX_site7627] | 11.7 ± 1.1 |
| TTTATTATTTTTAGGAGTACACAAAATAAAACAAAT [XGTACX_site8841] | 11.6 ± 1 |
| ATGGATAATAATAAGTGTACACATATATTTAGAAGA [XGTACX_site244] | 11.8 ± 0.86 |
| TTTTTTTTTTTTTTTTTTTTTTTATGTTCTTAAAAA [GTGCAC_negctrl_site62] | 9.56 ± 0.35 |
| TTTTTCATAAAAAAATAAAAAAAATTAACATAGAAA [XGTACX_negctrl_site11] | 9.95 ± 0.26 |
| ATTTTTGTAATTATTTGTACACATTTATTTATGTGT [XGTACX_site1864] | 11.5 ± 0.73 |
| AAAAAAAAAAAAAGATGTACATATATTTTTATTATA [XGTACX_site654] | 11.4 ± 0.96 |
| ATATAATTACCATATGGTACACACATATATATATGT [XGTACX_site7393] | 11.3 ± 0.62 |
| GCTTATTTTAATTCTTGTACTTATTTATATACAAAT [XGTACX_site2099] | 11.2 ± 0.83 |
| TATGTATATTTTTTTGTGCACATATATATATATATA | 10.4 ± 0.35 |
| TATATATATATATAATGTACAGAAAAAAAAAAAAAA [XGTACX_site6141] | 10.8 ± 0.86 |
| AATATATATAATAATTGTACAATACGTATGTTATAT [XGTACX_site8745] | 11 ± 0.54 |
| TATAAATATAAATACTGTACATTATATTATATAATA [XGTACX_site2480] | 11 ± 0.71 |
| AAAAAAAAAAAAAAAACACACATATATGTATATATA [CACACA_site3276] | 10 ± 0.27 |
| AAAAATGAGTGACACACACACATATAAATATAAATA [CACACA_site7115] | 10.1 ± 0.25 |
| AATGTGCACACGCGTACACACAAAAAAAGAAAAAAA [CACACA_site7031] | 11.7 ± 1.1 |
| ATTTAAATACAAAATTGTACTTTTCTATATTTAACA [XGTACX_site6146] | 11.3 ± 0.64 |
| TGTTTACACTTTTTTTGTACACATAATTTTATTTGA [XGTACX_site3760] | 11.3 ± 0.81 |
| TTGTGAAATAAAATTTGTACACACATATATATATAT [XGTACX_site1078] | 11.2 ± 0.86 |
| TTTGTTGGTATGGTTACACACATTTAGGAAATAAAA [CACACA_site1411] | 10.4 ± 0.34 |
| AAGTATAAATAAAGGCGTACACATGTAAATTATATT [XGTACX_site126] | 11.7 ± 1.1 |
| CATTTAAAATTTGTTTGTACATATATATATATATAT [XGTACX_site6729] | 11 ± 0.66 |
| TATGATTTTAATGAAACACACAATTTTATGTTAATA [CACACA_site311] | 9.82 ± 0.11 |
